# Assay outcomes (PubChem)
# In the library only some 2.4% were active in any assay of this set; here they are far more common.
# TNF death inh: inhibitors of TNF-alpha triggered necroptosis, primary screen, cell-based, Jurkat FADD-/-, single concentration; Jurkat FADD-/- TNF necroptosis rescue, ATP luminescence, 24 h; 0 = TNF only, 100 = no-TNF cells; activation (protection from cell death), % at 10 µM; actives 0.068% (n = 220,000); AID 463075, 2010;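 active = activation, meaning protection from cell death, of at least 50% relative to plate controls; inactive = activation below 50%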;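 note: necroptosis triggered by 40 ng/mL TNF-alpha added together with compound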
# WT yeast gro inh: growth inhibition of WT strain, primary screen, mitochondrial fusion inhibitor project, WT and mutant strains, chemical genetic; mitochondrial fusion phenotypic screen; inhibition, % at 10 µM; actives 2.1% (n = 190,000); AID 1362, 2008; in the data active = inhibition above about 58%; tested in S. cerevisiae
# Redox H2O2 prof: compounds producing H2O2 with reducing agent – biochemical, NIH compound library profiling, artefact control for MLSCN library redox annotation, primary screen. activation, % at 10 µM. DTT-dependent redox cycling H2O2, phenol red/HRP absorbance; 100% = 100 µM peroxide control, 0% = buffer. actives 0.03% (n = 200,000);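 active = activation of at least 50% relative to the plate's high and low controls in the primary single-dose screen; inactive = activation below 50%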;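 note: compound incubated with DTT at 0.8 mM final as the reducing agent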
# L929 necroptosis: inhibitors of zVAD-triggered necroptosis, primary screen, L929 cells; L929 zVAD necroptosis rescue, ATP luminescence, 24 h; with zVAD 60 µM; viability rescue, % at 10 µM; actives 0.38% (n = 220,000);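 active = activation, scaled between plate controls, above about 75%, limit read from the data; inactive = activation under that limit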
# PERK inh: block of dimerizer-induced PERK translation repression, primary screen, PERK inhibitor project, CHO PERK-DD cells, SEAP luminescence, HTS; Eukaryotic translation initiation factor 2-alpha kinase 3 (Homo sapiens), Q9NZJ5; CHO PERK-DD fusion, SEAP luminescence translation reporter; inhibition, % at 5.6 µM; actives 0.17% (n = 220,000);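 active = inhibition above the mean inhibition of all tested compounds plus 3 SD, set separately per screening campaign, cut at about 2.9% in these data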;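 note: PERK kinase domain activated by AP20187 dimerizer at 100 nM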
# PKD1 inh: inhibitors of human PKD1 kinase, biochemical, fluorescence polarization. inhibition, % (test concentration not listed). AID 797, 2007. Serine/threonine-protein kinase D1 (Homo sapiens), Q15139. PKD1 kinase fluorescence polarization assay. actives 0.056% (n = 200,000); in the data active = inhibition above about 50%
# Numbers stand for hits; i = inactive; nt = not tested or not shown.
SMILES,TNF death inh,WT yeast gro inh,Redox H2O2 prof,L929 necroptosis,PERK inh,PKD1 inh
COC(=O)C1=C(C)NC2=C(C1c1ccc(O)cc1)S(=O)(=O)c1ccccc12 (stereo not drawn),i,i,i,i,i,i
CCC(CC)=NNc1cccc([N+](=O)[O-])c1,i,i,i,i,i,i
CCN1/C(=C/c2sc(-c3ccccc3C)c[n+]2C)Sc2ccccc21,i,77,i,i,i,i
COc1ccc(NC(=O)c2cc(-c3ccccc3Cl)no2)cc1,i,85,i,i,i,i
O=C(CCCSc1ccccc1)Nc1nc(-c2ccccn2)cs1,i,69,i,i,i,i
CCOc1ccc(C(=O)Nc2sc3c(c2C(=O)OC)CC(C)(C)NC3(C)C)cc1,i,i,i,i,i,i
CC(C)(C)c1ccc(/C=N/NC(=S)Nc2cccnc2)cc1,i,60,i,i,i,i
COc1ccc(/C=N\Nc2ncc(F)c(N3CCOCC3)n2)cc1OC,i,nt,nt,i,i,nt
O=C(COC(=O)c1cnccn1)c1cccc([N+](=O)[O-])c1,i,nt,nt,i,i,nt
Cc1ccc(Nc2ccc(C(=O)O)cc2N)cc1,i,73.4,i,i,i,i
CC(NC(=O)COc1ccccc1)C1COc2ccccc2O1 (stereo not drawn),i,nt,i,i,i,i
COc1ccc2ncn(-c3ccccc3)c2c1,i,i,i,88,i,i
Cc1ccc2c(C(=O)N3CCN(c4ccccc4)CC3)cc(-c3cccnc3)nc2c1C,i,73,i,i,i,i
CCOc1cc(/C=N/O)ccc1OCC(=O)Nc1cccc(C)c1,i,i,i,i,i,i
CCn1cc(C(=O)OCC(=O)c2ccccc2)c(=O)c2ccc(C)nc21,i,i,i,i,i,i
Cc1ccc2nc(-c3ccc(NC(=S)NC4CC(C)(C)NC(C)(C)C4)cc3)sc2c1,i,60.2,i,i,i,i
O=C(CCCOc1ccc(Cl)cc1Cl)N1CCc2ccccc2C1,i,80,i,i,i,i
Cc1ccc(C2CN(C)C3(C(=O)Nc4ccccc43)C23COc2ccccc2C3=O)cc1 (stereo not drawn),i,72.9,i,i,i,i
CCCCNC(=O)NC1CCCC1,i,i,i,i,i,i
COc1ccc(-c2n[nH]c(C(F)(F)F)c2-c2cc3ccccc3o2)c(O)c1,i,94,i,i,i,i
CC(NC(=O)Cc1ccccc1)C1COc2ccccc2O1 (stereo not drawn),i,i,i,i,3.1,i
CC(C)(C)CC(=O)Nc1nnc(C(F)(F)F)s1,i,i,i,i,i,i
CC(C)(C)c1ccc(C(=O)Nc2cccc([N+](=O)[O-])c2)cc1,i,62,i,i,i,i
S=C(NCCc1ccccc1)N1CCc2ccccc2C1,i,71,i,i,i,i
O=[N+]([O-])c1c(NCCCO)cc(Sc2nc3ccccc3s2)c2nonc12,i,i,i,i,i,i
SMILES,TNF death inh,WT yeast gro inh,Redox H2O2 prof,L929 necroptosis,PERK inh,PKD1 inh
O=C(O)c1cc(-c2ccc(/C=N/Nc3ccc(Cl)cc3)o2)ccc1Cl,i,62,i,i,i,i
CN1CC(c2ccccc2Cl)C2(COc3ccccc3C2=O)C12C(=O)Nc1ccccc12 (stereo not drawn),i,59.0,i,i,i,i
COc1ccccc1/C=C\C=N\n1c(-c2ccc(Cl)cc2Cl)n[nH]c1=S,i,64.7,i,i,i,i
COc1cc2nc(C3CCC3)nc(N3CCN(c4ccccc4OC)CC3)c2cc1OC,i,83,i,i,i,i
O=C(Nc1ccccc1C(=O)N/N=C/c1ccncc1)c1ccccc1,i,77,i,i,i,i
Cc1ccc(S(=O)(=O)N2CCN(c3ccnc4cc(Cl)ccc34)CC2)cc1C,i,69,i,i,i,i
O=C(NC1CCCCCC1)C(=S)NCc1ccccc1,i,73.4,i,i,i,i
COc1ccc(C2CCCN2C(=O)c2cccs2)cc1 (stereo not drawn),i,i,i,i,i,i
Cc1ccc(NC(=O)CN(C)CC(=O)NC2CCCc3ccccc32)cc1 (stereo not drawn),i,nt,nt,i,i,nt
O=C(Nc1cccc(F)c1)N(Cc1ccc(Cl)cc1)CC(O)C(F)(F)F (stereo not drawn),i,70.6,i,i,i,i
CCn1c2ccccc2c2cc([N+](=O)[O-])ccc21,i,i,i,i,i,i
NCCCCc1cn(CC(=O)N2CCNCC2)nn1,i,i,i,i,i,i
CC1CCCC(NC(=O)COC(=O)[C@@H](NC(=O)c2ccco2)C(C)C)C1C (stereo partly drawn),i,i,i,i,i,i
C/C(=N\NC(=S)NCc1ccccc1)c1ccc(Br)cc1,i,71,i,i,i,i
Cc1ccc(C)c(C(C)NC(=O)c2ccc(Br)o2)c1 (stereo not drawn),i,i,i,i,i,i
Cc1cccc(C)c1NC(=S)NC(C)CCc1ccccc1 (stereo not drawn),i,73,i,i,i,i
Cc1cc(N2CCN(S(=O)(=O)c3ccc(Cl)cc3)CC2)c2ccccc2n1,i,i,i,i,i,i
FC(F)Sc1ccc(NC(=S)NC2CCCCC2)cc1,i,i,i,i,i,i
Cc1ccc(NC(=O)Nc2c(Cl)cccc2Cl)cn1,i,nt,nt,i,i,nt
NNC(=O)Nc1cccc(C(F)(F)F)c1,i,i,i,i,i,i
O=C(/C(=C/O)N=Nc1ccccc1Cl)c1ccccc1,i,i,i,i,i,i
C=CCNC(=S)/N=c1/ccccn1CC,i,nt,nt,i,i,nt
CCCCCCCSc1nsc(N)n1,i,66,i,i,i,i
O=C(c1ccc(C#Cc2ccccc2)o1)N1CCN(c2ccccn2)CC1,i,68.7,i,i,i,i
CSCc1cc(N2CCCC2)nc(-c2ccccc2)n1,i,i,i,i,i,i
O=C(CCCOc1ccccc1)N1CCc2ccccc2C1,i,i,i,i,i,i
